PubChem BioAssay (NCI)
About 79,000 compounds went through this panel and 15% of them were active in at least one assay; those are over-represented in the sample as a whole. Active and inactive are the calls of the source. Rule as the data show it: active = growth inhibition above about 70%; inactive = the rest.

How the values were obtained:
[1] = NCI Yeast Anticancer Drug Screen. Data for the wt1 strain (AID 149);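 also: 0% = growth of vehicle-treated wt1 cultures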; settings: S. cerevisiae wt1 strain (SPY 50644) growth inhibition, stronger effect = higher value
Procedure, shortened: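 The wt1 strain was treated with compounds, and growth was compared with vehicle-treated cultures to give inhibition.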

[2] = NCI Yeast Anticancer Drug Screen. Data for the rad50EPP+ strain (AID 151);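 also: 0% = growth of vehicle-treated control cultures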; settings: S. cerevisiae rad50 mutant strain, stronger effect = higher value
Procedure, shortened: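 Growth inhibition read against vehicle controls in rad50EPP+ yeast, a strain altered in DNA damage repair, after compound exposure.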

[3] = NCI Yeast Anticancer Drug Screen. Data for the rad50 strain (AID 155);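 also: 0% = growth of vehicle-only cultures of the same strain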; settings: S. cerevisiae rad50 strain growth inhibition, stronger effect = higher value
Procedure, shortened: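 Cells are treated with compound, grown, and their growth is then scored against vehicle-only cultures of the same repair-deficient yeast strain.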

[4] = NCI Yeast Anticancer Drug Screen. Data for the mec2-1 strain (AID 157); settings: S. cerevisiae mec2-1 strain, stronger effect = higher value
Procedure, shortened: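 Yeast mec2-1 mutant treated with compound. Readout: growth inhibition vs vehicle controls.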

[5] = NCI Yeast Anticancer Drug Screen. Data for the rad14 strain (AID 159);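 also: 0% = growth of vehicle-treated control cultures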; settings: S. cerevisiae rad14 strain growth inhibition, stronger effect = higher value
Procedure, shortened: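 Readout: yeast growth inhibition, referenced to vehicle-only cultures. Strain bears a defined alteration in DNA damage repair.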

[6] = NCI Yeast Anticancer Drug Screen. Data for the sgs1 mgt1 strain (AID 161);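 also: 0% = growth of cultures given vehicle only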; settings: S. cerevisiae sgs1 mgt1 strain, stronger effect = higher value
Procedure, shortened: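 Inhibition of yeast growth, normalised to vehicle-treated controls, is reported for a strain bearing genetic alterations in DNA damage repair.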

[7] = NCI Yeast Anticancer Drug Screen. Data for the CLN2oe strain (AID 163);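 also: 0% = growth of vehicle-only control cultures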; settings: S. cerevisiae CLN2oe strain, stronger effect = higher value
Procedure, shortened: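 Read-out: yeast growth inhibition, expressed relative to vehicle-only controls. The strain bears an engineered cell-cycle alteration.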

[8] = NCI Yeast Anticancer Drug Screen. Data for the cln2 rad14 strain (AID 165);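 also: 0% = growth equal to vehicle treated cultures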; settings: S. cerevisiae cln2 rad14 strain, stronger effect = higher value
Procedure, shortened: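 cln2 rad14 yeast strain; compound exposure; growth inhibition read vs vehicle controls.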

[9] = NCI Yeast Anticancer Drug Screen. Data for the bub3 strain (AID 167); settings: S. cerevisiae bub3 mutant strain, stronger effect = higher value
Procedure, shortened: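 Part of a panel of yeast mutants defective in DNA damage repair or cell cycle regulation. Each strain is grown with compound, and inhibition is calculated relative to solvent-treated cultures.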

[10] = NCI Yeast Anticancer Drug Screen. Data for the wt2 strain (AID 169);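 also: 0% = growth of vehicle-treated yeast cultures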; settings: S. cerevisiae wt2 strain growth inhibition, stronger effect = higher value
Procedure, shortened: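 Read-out: growth inhibition versus vehicle-treated control cultures after compound exposure of the yeast strain.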

[11] = NCI Yeast Anticancer Drug Screen. Data for the mlh1 strain (AID 171);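 also: 0% = growth of vehicle-treated control cultures of the same strain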; settings: S. cerevisiae mlh1 strain growth inhibition, stronger effect = higher value
Procedure, shortened: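 Read-out: growth inhibition versus vehicle controls. Strain: engineered yeast with a defined DNA repair or cell cycle defect, compound-treated.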

[12] = NCI Yeast Anticancer Drug Screen. Data for the rad18 strain (AID 177); settings: S. cerevisiae rad18 mutant growth inhibition, stronger effect = higher value
Procedure, shortened: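 Readout: growth inhibition vs vehicle controls. Cells: genetically altered yeast strain, DNA repair defect.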

[13] = NCI Yeast Anticancer Drug Screen. Data for the mgt1 strain (AID 153); settings: S. cerevisiae mgt1 mutant growth inhibition, stronger effect = higher value
Procedure, shortened: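 mgt1 yeast grown with test compound; read-out is growth inhibition versus vehicle-treated cultures.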

[14] = at 5.0 µM (retest, dose inferred, filed as 0.5)
[15] = at 50.0 µM (retest, dose inferred, filed as 5.0)

Measured: growth inhibition

CC(=O)CC(=O)/C=C/c1cccs1
active: [2]; at 33.0 µM 89% | [2]; at 100.0 µM 92% | [3]; [14] 97% | [3]; at 33.0 µM 76% | [3]; [15] 100% | [3]; at 100.0 µM 92% | [4]; [14] 94% | [4]; [15] 99% | [4]; at 100.0 µM 77% | [5]; at 100.0 µM 89% | [8]; [15] 72% | [9]; at 100.0 µM 90% | [10]; at 100.0 µM 84% | [11]; at 100.0 µM 88% | [12]; at 100.0 µM 88%
inactive: [1]; at 1.2 µM -25% | [1]; at 3.7 µM -23% | [1]; at 11.0 µM -22% | [1]; at 33.0 µM -19% | [1]; at 100.0 µM 59% | [2]; at 1.2 µM 7% | [2]; at 3.7 µM 0% | [2]; at 11.0 µM 33% | [3]; at 1.2 µM -3% | [3]; at 3.7 µM -5% | [3]; at 11.0 µM 18% | [3]; at 50.0 µM 68.7% | [4]; at 1.2 µM -36% | [4]; at 3.7 µM -38% | [4]; at 11.0 µM -21% | [4]; at 33.0 µM 10% | [4]; at 50.0 µM 50% | [5]; at 1.2 µM -12% | [5]; at 3.7 µM -9% | [5]; at 11.0 µM 6% | [5]; at 33.0 µM 8% | [6]; [14] -16% | [6]; [15] 44% | [6]; at 50.0 µM 51.2% | [7]; at 1.2 µM -27% | [7]; at 3.7 µM -30% | [7]; at 11.0 µM -24% | [7]; at 33.0 µM 2% | [7]; at 100.0 µM 38% | [8]; [14] 15% | [8]; at 50.0 µM 32.1% | [9]; at 1.2 µM 2% | [9]; at 3.7 µM -10% | [9]; [14] -1% | [9]; at 11.0 µM -27% | [9]; at 33.0 µM 21% | [9]; [15] 53% | [9]; at 50.0 µM 19% | [10]; at 1.2 µM -17% | [10]; at 3.7 µM -17% | [10]; at 11.0 µM -9% | [10]; at 33.0 µM -10% | [11]; at 1.2 µM -21% | [11]; at 3.7 µM -24% | [11]; at 11.0 µM -1% | [11]; at 33.0 µM 16% | [12]; at 1.2 µM -20% | [12]; at 3.7 µM -26% | [12]; at 11.0 µM 12% | [12]; at 33.0 µM 20%

Nc1nc(N)c2cc(Sc3ccc4ccccc4c3)ccc2n1
active: [1]; at 33.0 µM 86% | [1]; at 100.0 µM 89% | [13]; at 11.0 µM 74% | [13]; at 33.0 µM 93% | [13]; at 100.0 µM 94% | [3]; at 11.0 µM 90% | [3]; at 33.0 µM 95% | [3]; [15] 98% | [3]; at 50.0 µM 88.1% | [3]; at 100.0 µM 92% | [4]; [14] 79% | [4]; at 11.0 µM 94% | [4]; at 33.0 µM 95% | [4]; [15] 99% | [4]; at 50.0 µM 91.3% | [4]; at 100.0 µM 95% | [5]; at 33.0 µM 96% | [5]; at 100.0 µM 94% | [6]; [15] 97% | [6]; at 50.0 µM 89% | [7]; at 33.0 µM 85% | [7]; at 100.0 µM 89% | [8]; [15] 85% | [8]; at 50.0 µM 86.7% | [9]; at 11.0 µM 74% | [9]; at 33.0 µM 94% | [9]; [15] 97% | [9]; at 50.0 µM 85.8% | [9]; at 100.0 µM 93% | [10]; at 33.0 µM 87% | [10]; at 100.0 µM 92%
inactive: [1]; at 1.2 µM 1% | [1]; at 3.7 µM 10% | [1]; at 11.0 µM 44% | [2]; at 1.2 µM 17% | [2]; at 3.7 µM 31% | [2]; at 11.0 µM 31% | [2]; at 33.0 µM 65% | [2]; at 100.0 µM 63% | [13]; at 1.2 µM -23% | [13]; at 3.7 µM 12% | [3]; at 1.2 µM -8% | [3]; at 3.7 µM 43% | [3]; [14] 55% | [4]; at 1.2 µM -13% | [4]; at 3.7 µM 61% | [5]; at 1.2 µM -13% | [5]; at 3.7 µM -2% | [5]; at 11.0 µM 69% | [6]; [14] 62% | [7]; at 1.2 µM 2% | [7]; at 3.7 µM 9% | [7]; at 11.0 µM 50% | [8]; [14] 10% | [9]; at 1.2 µM -21% | [9]; at 3.7 µM -4% | [9]; [14] 30% | [10]; at 1.2 µM -18% | [10]; at 3.7 µM 25% | [10]; at 11.0 µM 69%
